According to PubChem BioAssay AID729 (The Scripps Research Institute Molecular Screening Center, 2007):
Hit rate of the full screen: of about 97,000 compounds, about 450 (0.46%) were called active. No stated cut-off is given here; in the data, active means activation above about 16%; inactive means the rest. The entries come from a sample that favours actives as a whole.

The molecules below were run against Sphingosine 1-phosphate receptor 2 (Homo sapiens) (UniProt O95136) (assay: activation of human S1P2 receptor – cell-based, primary screen (AID 729;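 further: 0% = vehicle low control and 100% = maximal reference agonist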)). Conditions: S1P2-expressing cell line, agonist reporter read-out; at 4.5 µM; stronger effect = higher value.
Chain of Sphingosine 1-phosphate receptor 2 (Homo sapiens) (O95136 whole entry, looked up): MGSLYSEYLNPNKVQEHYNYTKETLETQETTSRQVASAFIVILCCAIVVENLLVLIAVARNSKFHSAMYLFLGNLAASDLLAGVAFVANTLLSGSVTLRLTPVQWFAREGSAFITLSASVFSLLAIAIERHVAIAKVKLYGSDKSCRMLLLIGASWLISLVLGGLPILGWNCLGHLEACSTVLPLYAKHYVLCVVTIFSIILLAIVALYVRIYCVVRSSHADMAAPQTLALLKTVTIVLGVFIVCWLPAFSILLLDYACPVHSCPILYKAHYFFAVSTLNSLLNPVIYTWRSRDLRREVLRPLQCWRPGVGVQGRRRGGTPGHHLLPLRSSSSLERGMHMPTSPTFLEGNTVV

activation, inactive:
Cc1noc(C)c1CSCC(=O)Nc1nc2ccc(Oc3ccccc3)cc2s1 -9.84%, CSCCC(NC(=O)COc1ccccc1)C(=O)OCC(=O)c1cc2ccccc2o1 (stereo not drawn) 0.32%, Cc1cc(C)c(S(=O)(=O)NCC2CCC(C(=O)NCc3ccc4c(c3)OCO4)CC2)c(C)c1 (stereo not drawn) -5.15%, COc1ccc(C2C(C(C)=O)=C(O)C(=O)N2Cc2cccnc2)cc1 (stereo not drawn) -3.66%, CC12CN3CC(C)(CN(C1)C3c1ccc(Cl)cc1Cl)C2=O (stereo not drawn) -3.81%, Cc1ccc(-n2ccc(=O)c(C(=O)O)n2)cc1 -0.77%, O=C(CCCCCn1c(=O)[nH]c2ccccc2c1=O)NCCc1c[nH]c2ccccc12 -8.42%, C=CCn1c(-c2ccc(Cl)cc2)ccc(C#N)c1=O -1.04%, O=C1CCCc2c1nc(-c1cccc(Cl)c1)n2O -8.02%, COc1ccc(/C=N/Nc2nc3ccccc3o2)cc1OC 1.35%, CC(C)n1c(-c2cccs2)nc2ccccc21 -0.76%, CC(C)C(NS(=O)(=O)c1cccs1)C(=O)Nc1nc(C(C)(C)C)cs1 (stereo not drawn) -5.87%, O=C(O)COc1ccc(-c2nccc(-c3cccs3)n2)cc1 -4.12%, CC1CN(S(=O)(=O)c2ccccc2)C(C)CN1S(=O)(=O)c1ccccc1 (stereo not drawn) -2.5%, Cc1ccccc1-c1nnc(SCC(=O)NCc2ccc3c(c2)OCO3)n1C -6.95%, COc1ccc(C(=O)/C=C/Nc2ccccn2)cc1 1.74%, Cc1nc(Cl)c2oc3ccccc3c2n1 1.01%, Cc1nc(NC(=O)c2cccc(Cl)c2)sc1-c1csc(Nc2cccc(Cl)c2)n1 -10.8%, COc1ccc(-n2nnnc2SCC(=O)Nc2ccccc2)cc1 -5.85%, O=S(=O)(NCC1OCCc2ccccc21)c1ccccc1 (stereo not drawn) 0.09%, Cc1ccc(N2CCN(C3=NC(=O)/C(=C\c4cccs4)S3)CC2)cc1 -8.97%, O=C(O)[C@@H]1CCCN1c1ncnc2sc3c(c12)CCC3 -0.47%, CC(C)c1ccc(NC(=O)CCN2C(=O)c3ccc([N+](=O)[O-])cc3C2=O)cc1 -2.71%, COc1ccc(-c2nc3ccccc3n2CCC(C)C)cc1OC -4.13%, Cc1cc(N=CC2=C(O)CCCC2=O)no1 -0.19%, CCc1nc(C)ccc1OCC(=O)N(CC)CC -0.52%, COc1ccc(C(=O)Nc2ccc(F)cc2F)cc1 -5.08%, Cc1cccc(C)c1NC1=NC(=S)N(c2ccc(N(C)C)cc2)C1(C)C -9.2%, O=C(NCc1ccco1)C1CCCN(S(=O)(=O)c2ccccc2)C1 (stereo not drawn) -2.97%, Cc1ccc(CNC(=O)C2CCCN2C(=O)NCc2ccccc2)cc1 (stereo not drawn) -8.36%, CN(C)CCNC(=O)Nc1cccc(Cl)c1Cl -3.84%, O=C1CCCc2nn(-c3ccccc3)nc21 -3.05%, CCOC(=O)c1cnc(SCC(=O)Nc2ccccc2C(=O)OC)nc1N 1.96%, O=C(COc1ccc2c(C(F)(F)F)cc(=O)oc2c1)Nc1ccc2c(c1)OCCO2 -0.82%, Nc1c(C(=O)NCc2ccccc2)sc2nc3c(cc12)C(=O)CCC3 -2.41%, Cc1ccc(S(=O)(=O)N2CCN(S(=O)(=O)N3CCOCC3)CC2)cc1 -6.81%, COC(=O)C1=C(C)N(C)C(C)=C(C(=O)OC)C1c1cccc(Br)c1 -1.98%, COc1ccc(-c2nnc(SCc3cccnc3)o2)cc1 -3.86%, CC(C)(C)OC(=O)c1c(N)n(CCCN2CCCC2=O)c2nc3ccccc3nc12 0.36%, CNC(=O)c1csc(-c2ccccc2)n1 -5.56%, COc1ccc(N(CCC#N)S(=O)(=O)c2ccc(Cl)cc2)cc1 -1.5%, CCOC(=O)C(C)Sc1nc2ccccc2c(=O)n1CC1CCCCC1 (stereo not drawn) 1.92%, COc1cccc(-c2cc(C(=O)N/N=C/c3ccc(OC)c(COC(C)=O)c3)c3ccccc3n2)c1 -4%, Nc1nc(Br)c2ccccc2c1-c1ccc(F)cc1 4.89%, Cc1nc2ccc(C(=O)N3CCN(c4ccccc4)CC3)cc2s1 -0.32%, CSCc1cc(N(C)C)nc(SCc2ccc(Cl)cc2Cl)n1 -6.28%, CC1Cc2ccccc2N1CC(=O)Nc1ccc2c(c1)OC(F)(F)O2 (stereo not drawn) 2.93%, O=Cc1c(N2CCN(c3cccc(Cl)c3)CC2)nc2ccccn2c1=O -4.84%, CCOC(=O)c1sc(NC(=O)c2ccncc2)nc1C -5.01%, COc1ccc(NC(=O)C(NC(C)=O)C(=O)NCc2ccccc2Cl)cc1 (stereo not drawn) -7.51%, O=C1Nc2ccc(Br)cc2/C1=N/N=C/C1=C(N2CCOCC2)C(=C\c2ccccc2)/CC1 -5.74%, CSc1ccccc1-c1nnc(-c2ccc(Cl)cc2)o1 -1.63%, CC(C)(C)c1ccc(OC2=CS(=O)(=O)c3ccccc32)cc1 -6.02%, N#Cc1ccc(-c2ccc(Cl)cc2)nc1Oc1ccc(F)cc1 -3.88%, O=C(/C=C/c1ccc(Cl)cc1Cl)NCc1ccco1 -1.23%, N/C(=N\OC(=O)CCC1CCCCC1)c1ccccn1 -3.14%

activation, active:
CCn1c(=N)c(S(=O)(=O)c2ccc(F)cc2)cc2c(=O)n3ccccc3nc21 34.3%, CCn1cc(C(=O)NCC2COc3ccccc3O2)c2cc(OC)c(OC)cc2c1=O (stereo not drawn) 19.9%, N#Cc1c(N)n(CCOC(=O)c2ccc(Cl)cc2)c2nc3ccccc3nc12 16.5%, OCCNc1nc2ccccc2n1-c1ncnc2sc3c(c12)CCC3 17.8%, CCN(CC)c1nc(-c2ccccc2)cc(C(F)(F)F)c1C#N 23.9%, CCc1nc(Nc2ccc3nccnc3c2)c2oc3ccccc3c2n1 46.5%, C=C(C)Cn1c(N2CCCC2)nc2c1c(=O)[nH]c(=O)n2C 19.6%
